From PubChem
TDP1 cell noCPT: qHTS for Inhibitors of human tyrosyl-DNA phosphodiesterase 1 (TDP1): qHTS in cells in absence of CPT | DT40 Tdp1-/- hTDP1 cells, no CPT, ATP luminescence, 48 h | Potency, µM (doses to about 46.2 µM), actives largely listed as inhibitors | hit rate 15% among 420,000 | AID 686978, 2013; also: nearly all actives have a fitted effect of over 55% in size
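DT40 Tdp1-/-;hTDP1 cells, no CPT (DMSO vehicle only), 400 cells/well; compounds pin-transferred; ≥48 hr, 37 °C; CellTiter-Glo 30 min RT dark, luminescence read.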
IL-1B inflam inh: qHTS for Inhibitors of Inflammasome Signaling: IL-1-beta AlphaLISA Primary Screen | THP-1 LPS/ATP IL-1B secretion, AlphaLISA, 16 h; active compounds read low | hit rate 4.7% among 360,000 | activity change, % at 57.5 µM; in the data active = activity change below about -50%; inconclusive = mostly about -30% to -49%
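Secreted IL-1B measured by AlphaLISA bead assay after 16 h compound exposure of THP-1 cells; compounds (final up to 57.5 uM) added 1 h before LPS (250 ng/mL) and ATP (1.25 mM) stimulation; lower signal means less secretion.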
ELG1 DNA repair: qHTS screen for small molecules that inhibit ELG1-dependent DNA repair in human embryonic kidney (HEK293T) cells expressing luciferase-tagged ELG1 | HEK293T ELG1-luciferase reporter, luminescence, 16 h; DNA damage induced by 5-fluorouridine | Potency, µM (series often up to 46.1 µM), usual class: inhibitors | hit rate 2.3% among 330,000; also: nearly all actives have a fitted effect of over 55% in size
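DMSO vehicle served as the neutral condition. Each well held 2,000 cells given 5-fluorouridine plus compound; after 16 hr at 37 °C/5% CO2, ONE-Glo was added and luciferase measured 30 min later.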
RORg inh: qHTS for inhibitors of ROR gamma transcriptional activity; Potency, µM (doses to about 53.6 µM), hits mostly inhibitors; hit rate 5.4% among 310,000; Nuclear receptor ROR-gamma (Mus musculus), P51450; Drosophila S2 Gal4-RORgamma UAS-luciferase reporter, 20 h; also: nearly all actives have a fitted effect of over 60% in size
Target sequence (P51450 whole entry, looked up, the tested form may be a part): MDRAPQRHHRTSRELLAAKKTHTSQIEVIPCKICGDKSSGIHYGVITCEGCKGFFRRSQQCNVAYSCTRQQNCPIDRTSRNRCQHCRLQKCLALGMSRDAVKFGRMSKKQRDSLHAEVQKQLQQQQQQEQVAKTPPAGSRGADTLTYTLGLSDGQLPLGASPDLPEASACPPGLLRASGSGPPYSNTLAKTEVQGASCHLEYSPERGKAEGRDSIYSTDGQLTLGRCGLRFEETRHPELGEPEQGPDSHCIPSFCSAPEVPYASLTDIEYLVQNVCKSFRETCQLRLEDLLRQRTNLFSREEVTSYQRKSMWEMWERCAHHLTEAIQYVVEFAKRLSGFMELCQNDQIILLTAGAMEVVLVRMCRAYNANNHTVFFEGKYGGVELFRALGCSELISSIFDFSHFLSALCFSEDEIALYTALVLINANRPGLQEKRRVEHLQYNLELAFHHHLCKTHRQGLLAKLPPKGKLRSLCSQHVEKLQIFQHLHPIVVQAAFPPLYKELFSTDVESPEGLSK
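In this cell-based reporter format, copper sulfate (700 uM final) drives Gal4–ROR gamma fusion expression from a metallothionein promoter in Drosophila Schneider cells; compounds preincubated 1 hr, reporter read after 20 hr at ambient temperature.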
DT40 TDP1 CPT: qHTS for Inhibitors of human tyrosyl-DNA phosphodiesterase 1 (TDP1): qHTS in cells in presence of CPT; Potency, µM (top dose mostly 46.2 µM), hits mostly inhibitors; hit rate 12% among 420,000; chicken DT40 Tdp1-/-;hTDP1 cells + 20 nM CPT, ATP luminescence, 48 h; also: nearly all actives have a fitted effect of over 55% in size
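Cell growth measured by CellTiter-Glo luminescence after a minimum 48 h, 37 C compound exposure with 20 nM CPT in Tdp1-knockout DT40 cells stably expressing hTDP1, seeded 400/well; qHTS titration format.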
VP16 counter: VP16 counterscreen qHTS for inhibitors of ROR gamma transcriptional activity; Potency, µM (titrated, usually from 53.6 µM), usual class: inhibitors; hit rate 3.5% among 310,000; Drosophila S2 Gal4-VP16 UAS-luciferase, luminescence, 20 h;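 also: Gal4-VP16 expression switched on by copper sulfate through the metallothionein promoter; nearly all actives have a fitted effect of over 50% in size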
Large screens that a line does not name were inactive. The list is not random: actives were taken first. Their share in the collection is about 21%. Unless noted, calls follow the shape of the dose curve; as a rule, active = well fitted curve in the direction sought with a large enough effect; inconclusive = small, poorly fitted or top-dose-only effect, or another doubt; inactive = no such curve, though single readings can be large; an effect the other way counts as inactive or inconclusive.

COc1ccc(/C=N/NS(=O)(=O)c2ccccc2)cc1OC	TDP1 cell noCPT 23µM, ELG1 DNA repair 18µM, RORg inh inconclusive, DT40 TDP1 CPT 21µM
CNC(=S)N(Cc1ccco1)Cc1cc2cc3c(cc2[nH]c1=O)OCCO3	TDP1 cell noCPT inconclusive, RORg inh inconclusive, DT40 TDP1 CPT inconclusive
CCCn1c(-c2ccc(F)cc2)n[nH]c1=S	RORg inh inconclusive
Cc1c(C(=O)NCC2COc3ccccc3O2)oc2ccc(S(=O)(=O)N3CCOCC3)cc12 (stereo unspecified)	TDP1 cell noCPT inconclusive, ELG1 DNA repair inconclusive, DT40 TDP1 CPT inconclusive
COC(=O)[C@]1(C)N[C@H](CN(C)S(=O)(=O)c2ccc(OC(F)(F)F)cc2)[C@@H]2C(=O)N(Cc3ccccc3)C(=O)[C@@H]21	none (no result: RORg inh, VP16 counter)
COc1ccc(-n2nnnc2SCC(=O)Nc2cc(OC)c([N+](=O)[O-])cc2C)cc1	ELG1 DNA repair inconclusive, RORg inh 6.3µM, VP16 counter 10µM
CCOC(=O)CNC(=O)c1cnc(Nc2ccccc2OC)c2ccccc12	none
Nc1ccccc1SC1CC(=O)N(c2ccc3c(c2)OCCO3)C1=O (stereo unspecified)	TDP1 cell noCPT inconclusive, ELG1 DNA repair inconclusive
CC1CCN(S(=O)(=O)c2cc(C(=O)NC3(C)CCS(=O)(=O)C3)ccc2Br)CC1 (stereo unspecified)	none (no result: RORg inh, VP16 counter)
CC(c1ccc2ccccc2c1)c1ccccc1C(=O)O (stereo unspecified)	none (no result: ELG1 DNA repair, RORg inh, VP16 counter)
CCOc1ccc(OCC)c(NC(=O)CN2CCN(CC(=O)NC(C)C)CC2)c1	TDP1 cell noCPT inconclusive, ELG1 DNA repair inconclusive, DT40 TDP1 CPT 15µM
CCCCn1c(/C=N/Nc2nc3ccccc3[nH]2)nc2ccccc21	TDP1 cell noCPT 5.2µM, RORg inh 1.8µM, DT40 TDP1 CPT 4.6µM, VP16 counter 1.6µM
CCCn1c(NCc2ccco2)nc2ccccc21	none
COC(=O)[C@@]1(Cc2ccccc2)[C@H]2C(=O)N(Cc3ccccc3)C(=O)[C@H]2[C@H]2CN=C(SCC3CC3)N21	TDP1 cell noCPT 23µM, ELG1 DNA repair inconclusive, DT40 TDP1 CPT inconclusive (no result: RORg inh, VP16 counter)
Cc1ccc(C)c(S(=O)(=O)N2CCN(CC(=O)Nc3sccc3C#N)CC2)c1	TDP1 cell noCPT 18µM, ELG1 DNA repair inconclusive, DT40 TDP1 CPT 16µM
COc1ccc(-n2c(CCc3ccccc3)n[nH]c2=S)cc1	TDP1 cell noCPT inconclusive, RORg inh 5.01µM, DT40 TDP1 CPT inconclusive
Cc1ccc2c(CC(=O)Nc3ccccc3C(F)(F)F)coc2c1C	none (no result: IL-1B inflam inh, ELG1 DNA repair, RORg inh, VP16 counter)
CCOc1ccc(-n2c(-c3ccc(OC)cc3)c[n+]3c2CCCCC3)cc1	TDP1 cell noCPT 0.0291µM, IL-1B inflam inh -70.3, ELG1 DNA repair inconclusive, RORg inh 11.2µM, DT40 TDP1 CPT 0.206µM, VP16 counter 2µM
CC(=O)Nc1ccc(Nc2ccccc2)cc1	ELG1 DNA repair inconclusive, DT40 TDP1 CPT inconclusive
O=C(N/N=C/c1ccccc1OC(=O)c1ccc2c(c1)OCO2)c1ccccc1	TDP1 cell noCPT 4.1µM, ELG1 DNA repair inconclusive, RORg inh 11µM, DT40 TDP1 CPT 4.1µM, VP16 counter inconclusive
CCOC(=O)c1[nH]c2ccccc2c1NC(=O)c1cc(OC)cc(OC)c1	TDP1 cell noCPT 23µM, DT40 TDP1 CPT 23µM (no result: IL-1B inflam inh, ELG1 DNA repair, RORg inh, VP16 counter)
Cc1ccc(Cl)cc1NC(=O)Nc1nnc(N2CCCC(C)C2)s1 (stereo unspecified)	none (no result: IL-1B inflam inh, ELG1 DNA repair, RORg inh, VP16 counter)
Cc1nc2sccn2c1CN1Cc2ccccc2OC(c2ccccc2F)C1 (stereo unspecified)	TDP1 cell noCPT 18µM (no result: IL-1B inflam inh, ELG1 DNA repair, RORg inh, VP16 counter)
Cc1cc2c(c(C)c1CCO)C(=O)[C@H](C)C2	TDP1 cell noCPT inconclusive (no result: RORg inh, VP16 counter)
